Article PMC5540273 (PLoS ONE, 2017)

Test system: WNK1
Details: concentration: 1 μM, replicates: in singlicate; n = 1
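Also: KINOMEscan kinase panel screen.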

SMILES | %Inh [%]
Clc1ccc(-c2cc(-c3c[nH]nc3-c3ccccn3)ccn2)cc1 [GW681251] | 16
Fc1ccc(Nc2nccc(-c3c(-c4ccc(Cl)cc4)nn4ncccc34)n2)cc1F [GW829058] | 42
CS(=O)(=O)CCNCc1ccc(-c2ccc3ncnc(Nc4ccc(OCc5ccccc5)c(Cl)c4)c3c2)o1.Cl [GW574783] | 11
CN1c2ccc(-c3ccc(C(=O)NCCO)cc3)cc2-c2[nH]ncc2S1(=O)=O | 0
CCc1nc(-c2cccc(N(C)S(=O)(=O)c3ccccc3)c2)c(-c2ccnc(Nc3ccc(N4CCN(C(C)=O)CC4)nc3)n2)s1 [GSK1645895] | 3
Oc1ccc2ncnc(Nc3ccc(OCc4ccccc4)cc3)c2c1 [GI262866] | 0
Cc1ccc(NC(=O)c2cccc(C#N)c2)cc1-c1ccc(C(=O)Nc2ccncc2)cc1 [GSK1398463] | 17
CC(C)(C)OC(=O)NC1CCCN(c2cc(-c3ccc4c(N)n[nH]c4c3)nc(N)n2)C1 (stereo not drawn) [GSK2286096] | 6
COc1ccc(Nc2nccc(N3CCC(NC(=O)Nc4ccc5c(c4)OCO5)C3)n2)cc1 (stereo not drawn) [GSK1379745] | 2
COc1ccc(NC(=O)Nc2ccc(C)c(-c3ccc(C(=O)Nc4ccncc4)cc3)c2)cc1 [GSK1398475] | 4
Cn1ccc2ncnc(Oc3ccc(NC(=O)Nc4cccnc4)c(Cl)c3)c21 | 0
Fc1cccc(COc2ccc(Nc3ncnc4cc[nH]c34)cc2Cl)c1 | 0
Cl.Cl.c1ccc(-c2cc3ccncc3cc2OC2CCNCC2)cc1 [GSK1122999] | 7
Cc1cccc(-c2nc(Nc3ccc4[nH]nnc4c3)c3ccccc3n2)n1 [GW867587] | 0
COc1cc2c(Nc3cccc(NC(=O)c4ccccc4)c3)ncnc2cc1OCCCN1CCOCC1 [GSK223810] | 4
Nc1nccc2scc(-c3ccc4c(c3)CCN4C(=O)Cc3cc(F)ccc3F)c12 [GSK2587663] | 33
COc1ccc(NC(=O)c2ccc(-c3cc(-c4nnc(C)o4)ccc3C)cc2)cc1 [GW595885] | 0
FC(F)(F)c1ccc(-c2nn3ncccc3c2-c2ccnc(Nc3cccc(C(F)(F)F)c3)n2)cc1 [GW828205] | 0

SMILES | %Inh [%]
NC(=O)c1sc(-n2cnc3ccccc32)cc1OCc1ccccc1F [GSK1024306] | 3
Cl.O=S(=O)(c1cccc(F)c1)c1ccc(Nc2ncnc3cc(Br)sc23)cc1Cl [GSK306886] | 4
CCCc1ccc(S(=O)(=O)NC2CCN(c3ccnc(Nc4ccc(OC)cc4)n3)C2)cc1 (stereo not drawn) [GSK1379737] | 8
CCn1c(-c2ccncc2)nc2cnccc21 [SB-735216] | 0
O=C(CCO)NCCn1ccc2ncnc(Nc3ccc(Oc4cccc(C(F)(F)F)c4)c(Cl)c3)c21 | 0
Cl.Fc1ccccc1COc1ccc(Nc2ncnc3ccc(-c4nnc(C(F)(F)F)o4)cc23)cc1Cl [GW424170] | 7
Cn1cc(-c2ccc3c(c2)CCN3C(=O)Cc2cccc(C(F)(F)F)c2)c2c(N)ncnc21 [GSK2606414] | 3
CNc1nccc(-c2c(-c3ccc(F)cc3)ncn2C2CCN(C)CC2)n1 [SB-222903] | 0
Cl.Cn1ccc(-c2cccc(Nc3ccnc4cc(-c5nccs5)ccc34)c2)n1 [GW525701] | 17
Fc1ccc(-c2ncn(CCCNCc3ccccc3)c2-c2ccncc2)cc1 | 0
C[C@@H]1CCN(C(=O)CO)C[C@@H]1N(C)c1ncnc2[nH]ccc12 | 0
CC(C)(C)c1ccc(-n2cnc3c(N)ncnc32)cc1 [SKF-97263] | 3
COc1ccc(-c2oc3ncnc(N)c3c2-c2ccc(OC)cc2)cc1 [SB-589132] | 22
FC(F)(F)c1cc(Nc2nccc(-c3c(-c4ccc(Cl)cc4)nn4ncccc34)n2)ccc1Cl [GW829351] | 0
O=C(Nc1ccccc1F)NC1CCN(c2ccnc(Nc3ccc(F)cc3)n2)C1 (stereo not drawn) [GSK1379722] | 10
O=C(NCCCN1CCCC1=O)c1cnc(NCc2cc(Cl)ccc2Cl)nc1NC1CCNCC1 | 0
Cl.c1ccc(Cn2ncc3cc(Nc4ncnc5ccccc45)ccc32)cc1 [GW273749] | 3
Fc1cccc(COc2ccc(Nc3ncnc4sc(-c5ccc[nH]5)cc34)cc2Cl)c1 [GW707818] | 12
